KDM5B inhibitor – inhibitors of human KDM5B histone demethylase. Q9UGL1. KDM5B demethylase, FDH-coupled NADH fluorescence (FDH is formaldehyde dehydrogenase). Potency, µM (doses to about 57.7 µM), actives largely listed as inhibitors. hit rate 2.6% among 220,000. AID 1347165; active = well fitted inhibition curve with a large enough effect; also: 0% is about no effect; nearly all actives have a fitted effect of over 70% in size
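Here, H3K4me3 peptide (12.5 µM in substrate mix) is demethylated by KDM5BΔAP, 200 nM final, after 10 min compound exposure. Formaldehyde product is coupled through FDH (0.25 U/mL in mix) to NADH fluorescence; 30-min ΔRFU feeds dose-response curves.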
* marks the source's active call; other numbers are inactive results; i = inactive. Many of the other results were omitted from the sample, so hits are more common in it than they were. Potency is read from the fitted curve at half-maximal effect.

SMILES	KDM5B inhibitor
CSc1cccc(NC(=O)NC[C@H]2C[C@@H]3CCN2C[C@@H]3CN2CCC(Cc3ccccc3)CC2)c1	i
O=[N+]([O-])c1ccc(N2CCC(O)CC2)c2ccncc12	i
O=C1NC[C@H]2CN(C3CCC3)CCN12	i
Cc1nc(-c2ccco2)cc([C@H]2CN3CC[C@H]2C[C@@H]3CNC(=O)C2CCCCC2)n1	32µM*
CC(C)(CC(=O)O)CC(=O)N1C[C@@H]2C[C@H](C1)c1c(-c3cccs3)ccc(=O)n1C2	i
COCC(=O)N1CCC2(CC1)C(=O)Nc1cc(Oc3cccc(N(C)C)c3)c(OC)cc12	i
CSCC(=O)N1C[C@@H]2C[C@H](C1)c1ccc(-c3cccc(C(F)(F)F)c3)c(=O)n1C2	35µM*
COc1cc2c(cc1-c1cccnc1)NC(=O)C21CCN(C(C)=O)CC1	i
c1cc2nc(C3CCCNC3)[nH]c2cn1 (centres undefined)	i
Cc1nc(-c2cccs2)cc([C@H]2CN3CC[C@H]2C[C@@H]3CO)n1	35µM*
Cc1nc(-c2ccccc2)cc([C@H]2CN3CC[C@H]2C[C@@H]3CN(Cc2ccco2)Cc2ccco2)n1	i
CCOC(=O)C1=C(N)Oc2c(c(=O)oc3ccccc23)C12C(=O)Nc1ccc(Cl)cc12 (centres undefined)	i
FC(F)(F)CN1C2CCC1CN(c1cncc(Cl)c1)C2	i
CC(C)NC(=O)N1C[C@@H]2C[C@H](C1)c1c(-c3ccccc3F)ccc(=O)n1C2	i
O=C(O)CCC(=O)N1C[C@@H]2C[C@H](C1)c1c(-c3cc4ccccc4s3)ccc(=O)n1C2	i
